Compound activity (PubChem BioAssay)
Only some compounds are listed: those with a hit (about 4% of all), similar ones and a draw of the others.
EWS-Fli inh – EWS/Fli transcriptional activity inhibition. hit rate 0.67% among 350,000. inhibition, % at 12.6 µM. AID 651661. A673 NR0B1-luciferase reporter, viability-normalised;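 active = mean inhibition of at least 50% after viability correction, with every replicate also passing that limit; inconclusive = mean reaches 50% but only one of two replicates passes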;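 note: firefly luciferase signal divided by Alamar Blue viability fluorescence both relative to DMSO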
MITF TRPM1 inh – MITF TRPM1 promoter inhibition in SK-MEL-5 cells; SK-MEL-5 TRPM1 promoter luciferase, 24 h; inhibition, % at 12.5 µM; hit rate 0.83% among 330,000;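 active = mean inhibition across replicates of 60% or more, whatever share of single replicates reaches that level; inconclusive = some that reach 60%, reason not given; inactive = mean inhibition across replicates below 60%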
esBAF inh – inhibitors of esBAF chromatin remodeling in mouse ES cells. hit rate 2% among 350,000. reporter increase, % at 12.5 µM. Bmi1-luciferase knock-in reporter, 24 h; 100% = twice the neutral-well signal. AID 602393; in the data active = activation above about 40%; inconclusive = no clear call, values can overlap the other calls;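 note: 0% = median of the plate's neutral control wells and 100% = double that signal; a rise in the Bmi1 reporter signal indicates esBAF inhibition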
MITF act – MITF TRPM1 promoter activation in melanoma cells; SK-MEL-5 TRPM1-promoter luciferase, 24 h; % of positive control, neutral wells = 0; activation, % at 12.5 µM; hit rate 0.75% among 300,000; AID 588334;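 active = mean activation of at least 80% with every replicate also reaching 80%; inconclusive = mean reaches 80% but some replicate falls short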;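 note: 0% = neutral control wells and 100% = parthenolide positive control wells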
PAX8 reporter – inhibitors of PAX8 transcriptional activity in RMG-I cells; RMG-I TPO-luciferase reporter, SteadyGlo, 24 h; hit rate 1.2% among 360,000; inhibition, % at 12.6 µM;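 active = mean replicate inhibition at least 60% with every replicate also reaching 60%; inconclusive = only one of the two criteria is met; inactive = mean below 60% and not all replicates reaching 60%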;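 note: luciferase light reporting Pax8 driven TPO promoter activity; plate controls were median of neutral control wells for no effect and mitoxantrone controls for full effect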
Wnt bcat act – activates Wnt/beta-catenin signaling in a reporter cell assay; activator, plate reader; AID 743398; hit rate 1.2% among 300,000; activation, % at 9.35 µM; in the data active = activation above about 30%, passing the limit was not always enough; inconclusive = no clear call, values can overlap the other calls;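 note: 0% = neutral control wells and 100% = positive control wells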
* marks the source's active call; other numbers are inactive results.

`COc1cc(C(=O)/C=C/c2cccnc2)c([N+](=O)[O-])cc1OC` gave EWS-Fli inh 38, MITF TRPM1 inh 34, esBAF inh 10, MITF act -33, PAX8 reporter 94* and Wnt bcat act 4.
For O=C(Nc1ccc(Br)cn1)c1ccc(Br)s1 the results were EWS-Fli inh 2, MITF TRPM1 inh -11, esBAF inh 45, MITF act 21, PAX8 reporter -122 and Wnt bcat act 38*.
For CCc1ccc(C(=O)N/N=C(\C)c2cccnc2)s1 the results were MITF TRPM1 inh -108, esBAF inh 43*, MITF act 109*, PAX8 reporter 27 and Wnt bcat act 11.
O=C(COC(=O)/C=C/c1ccco1)NCc1ccccc1 was read as EWS-Fli inh 4, MITF TRPM1 inh 4, MITF act -7, PAX8 reporter -7 and Wnt bcat act -2.
Screening CCOc1ccc(NC(=S)NC23CC4CC(CC(C4)C2)C3)cc1 returned EWS-Fli inh 8, MITF TRPM1 inh -11, esBAF inh 5, MITF act 11, PAX8 reporter 22 and Wnt bcat act -1.
Screening O=C(Nc1nnc([C@H]2C[C@H](O)[C@@H](CO)O2)s1)Nc1ccccc1F returned EWS-Fli inh -47, esBAF inh 38, PAX8 reporter -53 and Wnt bcat act -2.
Screening CCC(=O)N[C@@H]1C=C[C@@H](CC(=O)NCC2CC2)O[C@@H]1CO returned EWS-Fli inh -2.
COc1ccc(NC(=O)Nc2ccc(Br)cn2)cc1 was read as EWS-Fli inh -68, MITF TRPM1 inh -88, MITF act 87*, PAX8 reporter -128 and Wnt bcat act 27.
O=C(C[C@H]1C[C@H]2c3cc(NC(=O)Nc4ccc(C(F)(F)F)cc4)ccc3O[C@H]2[C@H](CO)O1)NCc1ccc(Cl)cc1 was read as EWS-Fli inh 0, esBAF inh 2 and PAX8 reporter 28.
Screening Cc1cc2c([nH]c3ccccc32)c2c1OC(C)(C)C=C2 returned EWS-Fli inh -120, MITF TRPM1 inh -86, esBAF inh 92*, MITF act 91* and Wnt bcat act 1.
`O=C(NCc1cccnc1)/C(=C\c1ccc(-c2ccc(Br)cc2)o1)S(=O)(=O)c1ccccc1` gave EWS-Fli inh 59*, MITF TRPM1 inh 100*, MITF act -100, PAX8 reporter 30 and Wnt bcat act -12.
For CCCCCCCCCCn1ccc(=N)cc1 the results were EWS-Fli inh 58*, MITF TRPM1 inh 77*, PAX8 reporter 83* and Wnt bcat act -16.
Cc1cccc(NC(=O)c2ccc3c(=O)n4c(nc3c2)CCCCC4)n1 was read as EWS-Fli inh 9, MITF TRPM1 inh -2, esBAF inh -37, MITF act 3, PAX8 reporter -62 and Wnt bcat act 35*.
Cc1sc(NC(=S)NC(=O)C(C)(C)C)c(C(N)=O)c1C was read as MITF TRPM1 inh -15, esBAF inh 47* and MITF act 14.
`CC(=O)C(=Cc1ccc(C(=O)O)cc1)C(C)=O` gave EWS-Fli inh -5, MITF TRPM1 inh -6, MITF act 9, PAX8 reporter -12 and Wnt bcat act -1.
`c1ccc(COc2ccc(-c3cc4nc(NCCN5CCOCC5)ccn4n3)cc2)cc1` gave EWS-Fli inh -12, esBAF inh 49*, PAX8 reporter -48 and Wnt bcat act -3.
COc1ccc(Cc2c(-c3ccc(C)cc3)nc3ccc(Cl)cn23)c(C)c1 was read as EWS-Fli inh -114, esBAF inh 65*, PAX8 reporter -137 and Wnt bcat act 13.
Cc1ccsc1C(=O)OCC(=O)NCCNC(=O)COC(=O)c1sccc1C was read as EWS-Fli inh -2, MITF TRPM1 inh -4, esBAF inh -5, MITF act 5, PAX8 reporter 19 and Wnt bcat act -7.
Screening C=CCN=C1S/C(=C\c2ccc(N(C)C)cc2)C(=O)N1CC=C returned EWS-Fli inh -68, MITF TRPM1 inh -95, MITF act 99*, PAX8 reporter -140 and Wnt bcat act 37*.
For O=S1(=O)c2ccc(Br)cc2OC(COCc2ccccc2)CN1Cc1ccccc1 (stereo unspecified) the results were EWS-Fli inh -11, MITF TRPM1 inh -9, esBAF inh -4, MITF act 9, PAX8 reporter 2 and Wnt bcat act -4.
`Clc1cccc(/C=N/Nc2nc(Cl)nc3ccccc23)c1` gave MITF TRPM1 inh -55, esBAF inh 52*, PAX8 reporter -67 and Wnt bcat act 10.
For CCC(=O)N1CC2(C1)[C@H](c1ccc(-c3ccccc3)cc1)[C@@H](CO)N2C(C)=O the results were EWS-Fli inh -4 and PAX8 reporter -3.
Screening CC(C)CSc1nnc2c(n1)[nH]c1ccccc12 returned MITF TRPM1 inh 12, MITF act -12 and Wnt bcat act 50*.
For O=C(O)CC1=C(Nc2ccccc2)C(=O)N(c2ccccc2)C1c1ccc(Br)cc1 (stereo unspecified) the results were EWS-Fli inh -17, MITF TRPM1 inh -20, MITF act 16, PAX8 reporter 2 and Wnt bcat act 36*.
Clc1ccccc1OCCn1nnc2ccccc21 was read as EWS-Fli inh -101, MITF TRPM1 inh -79, esBAF inh 63*, MITF act 81*, PAX8 reporter -134 and Wnt bcat act 19.
CN1C(=O)c2cc(NC(=O)C3CCCC3)ccc2OC[C@H]2O[C@@H](CC(=O)NCCc3ccncc3)CC[C@@H]21 was read as EWS-Fli inh 3 and PAX8 reporter -8.
For O=[N+]([O-])c1ccc2c(c1)oc1ccccc12 the results were MITF TRPM1 inh 3, esBAF inh -1, MITF act -2, PAX8 reporter -5 and Wnt bcat act 4.
Screening CCC(NC(=O)c1cc(COc2ccc(Cl)cc2OC)on1)c1ccncc1 (stereo unspecified) returned MITF TRPM1 inh -72, esBAF inh 68*, MITF act 78 and Wnt bcat act 22.
For CO[C@@H]1CN(C)C(=O)c2cc(NC(=O)C3CCOCC3)ccc2OC[C@@H](C)N(Cc2cccnc2)C[C@H]1C the results were EWS-Fli inh -11, esBAF inh -6 and PAX8 reporter 2.
Screening CC(=O)Nc1nc2cc3c(cc2s1)OCO3 returned EWS-Fli inh -35, esBAF inh 57*, PAX8 reporter -144 and Wnt bcat act 23.
For CCCCCn1c(CN2CCN(CCO)CC2)nc2c1c(=O)n(C)c(=O)n2C the results were EWS-Fli inh -4, MITF TRPM1 inh -3, esBAF inh 2, MITF act -4, PAX8 reporter 5 and Wnt bcat act -2.
